# Source: PubChem BioAssay (National Center for Advancing Translational Sciences (NCATS))
# D3 ag – activates the human D3 dopamine receptor; P35462; max activation, %; hit rate 0.58% among 410,000; D3R DiscoveRx beta-arrestin cells, luminescence, 90 min; in the data active means max activation above about 30%
#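 Agonist mode: compounds and dopamine controls were applied to plated cells for 90 min at 37 degrees C after an overnight attachment at 1500 cells/well. Luminescent read-out followed 30 - 60 minutes at room temperature with DiscoveRx detection reagent.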
# D1 antagonist – blocks dopamine activation of the human D1 receptor; P21728; HEK293 TREx D1 cells, calcium flux, dopamine EC80; hits give low values; activity change, negative = inhibition, % at 10 µM; hit rate 3.2% among 360,000; in the data active means activity change below about -30%
# Target sequence (P21728 whole entry, looked up): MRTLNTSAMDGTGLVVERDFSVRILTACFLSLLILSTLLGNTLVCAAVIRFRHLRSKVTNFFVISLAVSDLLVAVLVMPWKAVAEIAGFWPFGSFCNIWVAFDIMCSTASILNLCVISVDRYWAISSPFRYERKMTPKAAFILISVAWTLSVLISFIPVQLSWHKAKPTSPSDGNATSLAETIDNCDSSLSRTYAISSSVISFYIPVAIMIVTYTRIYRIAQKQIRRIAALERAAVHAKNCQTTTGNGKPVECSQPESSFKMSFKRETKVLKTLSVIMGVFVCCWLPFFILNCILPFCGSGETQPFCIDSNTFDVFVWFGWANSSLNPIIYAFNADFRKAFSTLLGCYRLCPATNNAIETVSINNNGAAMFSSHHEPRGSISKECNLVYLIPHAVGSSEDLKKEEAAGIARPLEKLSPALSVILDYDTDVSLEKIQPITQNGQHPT
#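 Inducible Hek293 Trex D1 cells (tetracycline, overnight, 30 C). Calcium dye 30–90 min RT. Antagonist mode: EC80 dopamine added after 180 s compound read.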
# D1 agonist – activates the human D1 dopamine receptor; P21728; HEK293 T-REx D1 cells, calcium flux, agonist mode; activation, % at 2 µM; hit rate 1% among 360,000; AID 504660; in the data active means activation above about 30%
#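 Agonism was scored from calcium flux recorded over 180 s (1 read/s) after pintool compound addition, following a 10-cycle baseline. Cells were inducible force-coupled HEK293 TREx D1, plated overnight at 30 C and loaded with no-wash calcium dye.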
# D1 potentiator – potentiators of human D1 dopamine receptor; AID 504651; potentiation, % at 10 µM; hit rate 0.036% among 360,000; HEK293 TREx D1 cells, calcium flux, dopamine EC20 potentiation; in the data active means potentiation above about 30%
# D3 antag – antagonists of human D3 dopamine receptor; P35462; D3R cells, DiscoveRx beta-arrestin luminescence, antagonist mode; hits give low values; max response, negative = inhibition, %; hit rate 2.5% among 360,000; AID 652054; in the data active means max response below about -50%; inconclusive means no clear call, values can overlap the other calls
#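 Cells plated overnight at 1500 cells/well, then exposed to library compounds with dopamine controls for 90 minutes at 37 degrees C. DiscoveRx reagent added for 30–60 minutes at room temperature; luminescence read, quantitative HTS format.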
# Numbers stand for hits; n = inactive; u = inconclusive; x = not tested or not shown. Sampled rows, rich in hits. Any-hit rate of the full collection: about 6%.
SMILES,D3 ag,D1 antagonist,D1 agonist,D1 potentiator,D3 antag
N#Cc1ccc(NC(=O)Nc2ccc(Cl)cc2)cc1,n,-41.3,31.0,n,n
CCn1c(=O)c2sccc2n2c(CCC(=O)Nc3ccc(F)cc3)nnc12,n,n,n,n,x
Cn1c(CCNC(=O)c2ccc(F)cc2)nc2ccccc21,n,n,n,n,-66
Brc1ccccc1/C=N/Nc1ccc2ccccc2n1,n,n,n,n,u
Cc1ccc(CN(Cc2ccco2)C(=S)NCC(=O)NC2CC2)cc1,n,-31,n,n,n
O=C(CN(c1ccc(Cl)c(C(F)(F)F)c1)S(=O)(=O)c1ccccc1)N/N=C/c1cccc2c1OCCO2,n,n,n,n,-62.9
CCCN(CCC)S(=O)(=O)c1ccc(C(=O)Nc2nnc(CSC)o2)cc1,n,n,n,n,-99
COC(=O)c1cc2sc(C)cc2n1Cc1ccc(Br)cc1F,n,n,n,n,x
OC(COC(c1ccc(F)cc1)c1ccc(F)cc1)CN1CCc2ccccc2C1 (configuration not stated),n,n,n,n,n
COc1cccc2c1O/C(=N\O)C(C(=O)Nc1ccc(C)cc1)C2 (configuration not stated),n,n,n,n,n
O=C(CNC(=O)c1ccccc1F)OCc1nc2ccccc2s1,n,n,n,n,n
CC(C)Oc1ccc(C(=O)CCN2CCOCC2)cc1,n,x,x,x,n
COCCn1c(=S)[nH]c2cc(C(=O)NCc3ccccc3)ccc2c1=O,n,x,x,x,-66
COc1ccc(-n2ccnc(NCc3ccc(C)cc3)c2=O)cc1OC,n,n,n,n,x
O=C1C(=O)N(C2CCN(C(=O)c3ccccc3F)CC2)CCN1Cc1ccc(F)cc1,n,n,n,n,x
COC(=O)c1ccc(NC(=O)c2cc(S(=O)(=O)N3CCc4ccccc43)cn2C)cc1,n,n,n,n,x
Cc1cc[n+](CC(=O)N2CCCc3ccccc32)cc1,n,n,n,n,-66
CCOC(=O)c1ccc(NC(=O)CSc2ccc3ccccc3n2)cc1,n,n,n,n,x
CC(NC(=O)c1ccc2c(c1)OCO2)c1ccccc1 (configuration not stated),n,n,n,n,n
Cc1cccc(NC(=O)CSc2nc3c(c(=O)[nH]2)CN(Cc2ccc4c(c2)OCO4)CC3)c1C,n,n,n,n,x
CCOC(=O)c1ccc(NC(=O)CCn2c(=O)c3cccn3c3cccnc32)cc1,n,n,n,n,x
CCOc1c(OC(C)=O)ccc(/C=C/c2ccc3cccc(OC(C)=O)c3n2)c1[N+](=O)[O-],n,n,n,n,n
CN(Cc1cnccn1)Cc1ccccc1OCC(O)CN1CCc2ccccc2C1 (configuration not stated),n,n,n,n,-83
CC1(Oc2cccc(F)c2)CCN(Cc2csc3ccccc23)C1 (configuration not stated),n,x,x,x,-106
c1ccc(SCCc2ccncc2)cc1,n,n,n,n,n
SMILES,D3 ag,D1 antagonist,D1 agonist,D1 potentiator,D3 antag
Cc1ccc(C2(C)NC(=O)N(CC(=O)NC(=O)NC(C)(C)C)C2=O)cc1 (configuration not stated),33,n,n,n,n
CCN1C(=O)/C(=C2/C=CC=CN2C)SC1=S,n,-33,n,n,n
CNC(=O)CN(CCN(CCN(CC(=O)[O-])CC(=O)NC)CC(=O)[O-])CC(=O)[O-].O.[Gd+3],n,x,x,x,x
CN1CCN(C(=O)CCN2C(=O)/C(=C\c3ccccc3F)SC2=S)CC1,n,n,95.6,n,n
CC1(C)NC(=O)N(CC(O)COc2ccccc2C(=O)N2CCCCC2)C1=O (configuration not stated),n,-30,n,n,n
COc1ccc(NC(=O)Cn2c(=O)n(Cc3ccccc3Cl)c(=O)c3cc(OC)c(OC)cc32)cc1OC,n,n,n,n,x
CCOc1ccccc1CNC(=O)C1CCCN(c2ncnc3onc(-c4ccc(F)cc4)c23)C1 (configuration not stated),n,n,n,n,x
CC1CC(C)CN(S(=O)(=O)c2cccc(C(=O)N3CCN(c4ccc(F)cc4)CC3)c2)C1 (configuration not stated),n,n,n,n,n
Cc1ccccc1NC(=O)Cc1nc(COC(=O)c2ccc(S(C)(=O)=O)c([N+](=O)[O-])c2)cs1,n,-36,n,n,-73
Cc1ccc(Sc2nnc(Cc3ccccc3)c3ccccc23)cc1,n,n,n,n,-50.6
O=C(c1nc2ccccn2c1CN1CCC(Cc2ccccc2)CC1)N1CCCC1,n,n,n,n,n
COc1cc(/C=N/NC(=O)C[n+]2ccccc2)cc(OC)c1OC,n,n,n,n,n
Cc1cccc(CN2CCN(C3CN(C4CCCCC4)S(=O)(=O)C3)CC2)c1 (configuration not stated),n,x,x,x,-57
Cc1cccc(CNC(=O)c2ccc(NC(=O)N3CCSc4ccccc43)cc2)c1,n,n,n,n,x
N#C/C(=C\c1ccc(N2CCOCC2)o1)C(=O)NCCc1ccccc1,n,n,124,n,n
CCc1ccc(NC(=O)CC2C(=O)N(c3cccc(C)c3)C(=O)N2Cc2cccs2)cc1 (configuration not stated),n,-38,n,n,x
Cc1c(C(=O)OC2CCCCC2)[nH]c2c1C(=O)CC(c1ccc(C(C)(C)C)cc1)C2 (configuration not stated),n,n,n,n,x
Cc1cccc(C(=O)Nc2ccc(C(=O)N/N=C/c3ccc(C)o3)cc2)c1,n,-48,n,n,n
O=C(N[C@@H](Cc1ccc(O)cc1)C(=O)O)c1ccc(C(F)(F)F)cc1,44,n,n,n,n
CCC(C)(C)c1ccc(OCCCC[n+]2cccc(C)c2)c(C(C)(C)CC)c1,n,n,169,n,n
CCn1c(N2CCN(S(=O)(=O)c3ccccc3C(F)(F)F)CC2)nc2ccccc21,32,n,n,n,n
O=C(Nc1nc(-c2ccccn2)cs1)c1cc(S(=O)(=O)N2CCOCC2)ccc1F,n,n,n,n,-77
CCCN(CCC)Cc1c(C(=O)N/N=C/c2cccs2)nnn1-c1nonc1N,n,n,n,n,n
COC(=O)C1=C(C)N(Cc2ccccc2)C(=NCC(C)C)N[C@H]1c1cccc(F)c1,n,-41,82,n,n
COc1ccc(C(C)(O)c2nc(/C=C/c3ccccc3)cs2)cc1 (configuration not stated),n,x,x,x,-78
SMILES,D3 ag,D1 antagonist,D1 agonist,D1 potentiator,D3 antag
COc1ccc(NC(=O)/C(Cl)=C(/Cl)S(=O)Cc2ccc(Cl)cc2)cn1 (configuration not stated),n,-33,n,n,-116
COc1cc(/C=C2\SC(=S)N(NC(=O)c3ccc(O)cc3)C2=O)ccc1O,n,n,124.2,n,n
COc1ccccc1-c1c(C)nn2c(N3CCN(c4ccc(F)cc4)CC3)cc(C)nc12,n,n,n,n,x
CCCN(CCC)CCc1cccc2c1CC(=O)N2,81,x,x,x,x
N=C1C(c2ccccc2)=C(O)CN1CCO,n,-30,n,n,n
NCc1ccccc1Sc1ccccc1CO,n,x,x,x,x
